For 27 molecules, morphology score and SARS-CoV-2 infection rate results are on record in the supplement of paper PMC13380429.

The structures appear in SMILES notation.

The subject of experiment [1] is Vero E6 infected with SARS-CoV-2. Description: morphology score (similarity to uninfected cells); higher = more like uninfected cells. The conditions noted are these: 24 h.
Experiment [2] has the same test system. Description: SARS-CoV-2 infection rate relative to infected DMSO; higher = more infection, active = 60 or less. Conditions: 24 h.

In experiment [1], `COC(=O)C1=C(C)NC(C)=C(C(=O)OCCN2CCN(C(c3ccccc3)c3ccccc3)CC2)C1c1cccc([N+](=O)[O-])c1` (centres undefined) [manidipine] (10 µM) yielded a morphology score of 0.247. Also, the SARS-CoV-2 infection rate in experiment [2] is 91% (inactive).
In the same order, the values of `CC(C)(NS(=O)(=O)c1ccc(Oc2ccc(F)cc2)cc1)C(=O)NO` (10 µM) are 0.193 and 99% (inactive).
In the same order, the values of `[NH-]c1c[n+](N2CCOCC2)no1` [linsidomine] (10 µM) are -0.0679 and 117% (inactive).
In the same order, the values of `NNC(=O)c1ccncc1` [isoniazid] (10 µM) are -0.115 and 111% (inactive).
`COc1cc(N2CCC(N)CC2)ccc1Nc1ncc(Cl)c(-c2c[nH]c3ccccc23)n1` (0.833333 µM) displayed a morphology score in experiment [1] of 0.205. For the same molecule, the SARS-CoV-2 infection rate in experiment [2] is 102% (inactive).
With `Cc1cc2c(C(N)=O)cccc2n1-c1nc2c(c(NCc3ccccc3)n1)COCC2` (10 µM), in experiment [1], the morphology score is -0.0618. Further, the SARS-CoV-2 infection rate in experiment [2] is 116% (inactive).
In the same order, the values of `CC(C)(C)Nc1nc(Nc2ccc(C(N)=O)cc2)cc(N)c1C#N` (0.833333 µM) are 0.029 and 106% (inactive).
In the same order, the values of `CCC(=O)NS(=O)(=O)c1ccc(-c2c(-c3ccccc3)noc2C)cc1` [parecoxib] (10 µM) are 0.0867 and 106% (inactive).
With `Cn1nnc(-c2ccc(-c3ccc(N4C[C@H](CO)OC4=O)cc3F)cn2)n1` [tedizolid] (10 µM), the morphology score in experiment [1] was 0.127. The SARS-CoV-2 infection rate in experiment [2] is 100% (inactive).
Take `COc1ccc2cc1Oc1ccc(cc1)C[C@H]1c3cc(c(OC)cc3CCN1C)Oc1c(OC)c(OC)cc3c1[C@H](C2)N(C)CC3` [tetrandrine] (10 µM): the morphology score in experiment [1] amounted to 0.509. For the same molecule, in experiment [2], the SARS-CoV-2 infection rate was 12% (active).
Molecule `Cc1nc(-c2ccc(OCC(C)C)c(C#N)c2)sc1C(=O)O` [febuxostat] (10 µM) displayed a morphology score in experiment [1] of 0.0407. The SARS-CoV-2 infection rate in experiment [2] is 118% (inactive).
For `CN1CCOC(c2ccccc2)c2ccccc2C1` (centres undefined) [nefopam] (10 µM), in that order: 0.0314 and 108% (inactive).
For `CC(C)c1cc(-c2n[nH]c(=O)n2-c2ccc3c(ccn3C)c2)c(O)cc1O` [ganetespib] (0.833333 µM), in that order: 0.0711 and 111% (inactive).
In the same order, the values of `NCCCC[C@H](N[C@@H](CCc1ccccc1)C(=O)O)C(=O)N1CCC[C@H]1C(=O)O` [lisinopril] (10 µM) are 0.0957 and 100% (inactive).
The molecule `COc1cc(O)c(C(=O)c2ccccc2)cc1S(=O)(=O)O` [sulisobenzone] (10 µM) yielded a morphology score in experiment [1] of -0.0207. The SARS-CoV-2 infection rate in experiment [2] was 109% (inactive).
As to `CC(C)C[C@H](NC(=O)[C@H](Cc1ccccc1)NC(=O)c1cnccn1)B(O)O` [bortezomib] (10 µM), the morphology score in experiment [1] is -0.0961. Further, the SARS-CoV-2 infection rate in experiment [2] is 96.5% (inactive).
In the same order, the values of `C=CCN1C[C@H](C)N([C@H](c2ccc(C(=O)N(CC)CC)cc2)c2cccc(OC)c2)C[C@H]1C` (10 µM) are -0.00563 and 106% (inactive).
On to `CC[C@H]1CN2CCc3cc(OC)c(OC)cc3[C@@H]2C[C@@H]1C[C@H]1NCCc2cc(OC)c(OC)cc21` [emetine] (0.833333 µM), for which, in experiment [1], the morphology score was -0.193. In addition, in experiment [2], the SARS-CoV-2 infection rate is 108% (inactive).
As for `CS(=O)(=O)N1CCN(Cc2cc3nc(-c4cccc5[nH]ncc45)nc(N4CCOCC4)c3s2)CC1` (10 µM), in experiment [1], the morphology score is -0.319. For the same molecule, the SARS-CoV-2 infection rate in experiment [2] is 89% (inactive).
For `CN(C)NC(=O)CCC(=O)O` [daminozide] (10 µM), in that order: 0.0765 and 95% (inactive).
In experiment [1], `COC[C@H](C)Oc1cc(O[C@@H](C)Cc2ccccc2)cc(C(=O)Nc2ccc(C(=O)O)cn2)c1` (10 µM) came in with a morphology score of -0.163. In experiment [2], the SARS-CoV-2 infection rate was 100% (inactive).
For `CN(C)Cc1ccc(-c2nc3cccc4c3n2CCNC4=O)cc1` (10 µM), in that order: 0.092 and 97.5% (inactive).
The molecule `CCCCC(=O)O[C@]1(C(=O)CO)CC[C@H]2[C@@H]3CCC4=CC(=O)CC[C@]4(C)[C@H]3[C@@H](O)C[C@@]21C` [hydrocortisone-valerate] (10 µM) showed a morphology score in experiment [1] of 0.0807. For the same molecule, in experiment [2], the SARS-CoV-2 infection rate was 107% (inactive).
For `COc1cc2nccc(Oc3ccc(NC(=O)C4(C(=O)Nc5ccc(F)cc5)CC4)cc3)c2cc1OC` [cabozantinib] (0.833333 µM), in that order: 0.329 and 97.5% (inactive).
In the same order, the values of `CC(/C=C1\SC(=S)N(CC(=O)O)C1=O)=C\c1ccccc1` [epalrestat] (10 µM) are 0.192 and 106% (inactive).
For `COC(=O)C[C@](O)(CCC(C)(C)O)C(=O)O[C@@H]1C(OC)=C[C@]23CCCN2CCc2cc4c(cc2[C@H]13)OCO4` [harringtonine] (10 µM), in that order: 0.555 and 49% (active).
In experiment [1], `Cc1cccn2c(=O)c(-c3nnn[nH]3)cnc12` [pemirolast] (10 µM) yielded a morphology score of 0.106. Also, the SARS-CoV-2 infection rate in experiment [2] was 94.5% (inactive).
